Consider 20 compounds from PubChem BioAssay.

Assay [1] can be described thus: antimalarial activity against Dd2 strain (AID 2302;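 active = growth inhibition above 50% at the single 2 µM test dose, taken to imply half-maximal potency below 2 µM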;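 also: 0% = DMSO untreated growth and 100% = chloroquine plus artemisinin killed control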). Particulars: P. falciparum Dd2 in RBCs, LDH growth readout, 72 h; at 2 µM; active compounds read high.
A short description of assay [2]: HepG2 cytotoxicity, primary screen, cytotoxicity control for P. falciparum antimalarial project, cell-based, ATP luminescence (AID 2303;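 active = inhibition above 50%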;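 also: 0% = DMSO wells and 100% = digitonin-killed cells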). Particulars: HepG2 viability, 24-48 h, at 10 µM, active compounds read high.
In assay [3] the target is L-lactate dehydrogenase (Plasmodium falciparum (isolate CDC / Honduras)) (UniProt Q27743). The assay can be described thus: PfLDH activity inhibition – cell lysate, 3D7 strain, counter-screen for P. falciparum growth inhibition project (AID 2304).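 Also: 0% = vehicle and 100% = reference inhibitor.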 Particulars: P. falciparum 3D7 crude extract, LDH APAD/NBT absorbance; at 2 µM; active compounds read high.
The nature of assay [4]: inhibition of 3D7 malaria parasite growth – strain 3D7 (AID 2306).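 Also: 0% = DMSO wells and 100% = chloroquine plus artemisinin control wells.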 The note with it: P. falciparum 3D7 erythrocytic growth, LDH absorbance, 72 h; at 2 µM; active compounds read high.
Assay [5] concerns the target Calcium-dependent protein kinase 1 (Plasmodium falciparum (isolate 3D7)) (UniProt P62344). Kind of assay: PfCDPK1 kinase inhibitors, biochemical, TCAMS library (AID 1159585; cut-off not given, nearly all actives have IC50 up to about 0.98 µM;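 also: inhibitors leave more ATP so luminescence rises with inhibition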). Particulars: recombinant PfCDPK1, Kinase-Glo ATP depletion luminescence. Background: Kinase-Glo reads ATP consumption through a luciferase reaction.
The target of assay [6] is Plasmodium falciparum protein kinase 6 (PK6, PF3D7_1337100) (UniProt Q8IDW1). The assay can be described thus: PfPK6 kinase inhibitors, biochemical, TCAMS library (AID 1159586). Particulars: recombinant PfPK6, Kinase-Glo ATP depletion luminescence.
Assay [7] has as its target Protein kinase 7 (PK7), Plasmodium falciparum 3D7 (PF3D7_0213400) (UniProt Q7YTF7). Kind of assay: inhibition of Plasmodium PK7 catalytic activity – biochemical, TCAMS antimalarial set, Kinase-Glo luminescence (AID 1159587). The note with it: recombinant PfPK7, Kinase-Glo ATP depletion luminescence.
The target of assay [8] is Calcium-dependent protein kinase 4 (Plasmodium falciparum (isolate 3D7)) (UniProt Q8IBS5). The assay can be described thus: PfCDPK4 kinase inhibitors, biochemical, TCAMS library (AID 1159588; cut-off not given, nearly all actives have IC50 up to about 0.91 µM). Particulars: recombinant PfCDPK4, Kinase-Glo ATP depletion luminescence.

Values without a mark were called inactive. For some of these results: Measured potencies and affinities stand elsewhere. The source made the active and inactive calls. Unless noted, no rule for the calls is given here.

Sequence of Calcium-dependent protein kinase 4 (Plasmodium falciparum (isolate 3D7)) (Q8IBS5 whole entry, looked up): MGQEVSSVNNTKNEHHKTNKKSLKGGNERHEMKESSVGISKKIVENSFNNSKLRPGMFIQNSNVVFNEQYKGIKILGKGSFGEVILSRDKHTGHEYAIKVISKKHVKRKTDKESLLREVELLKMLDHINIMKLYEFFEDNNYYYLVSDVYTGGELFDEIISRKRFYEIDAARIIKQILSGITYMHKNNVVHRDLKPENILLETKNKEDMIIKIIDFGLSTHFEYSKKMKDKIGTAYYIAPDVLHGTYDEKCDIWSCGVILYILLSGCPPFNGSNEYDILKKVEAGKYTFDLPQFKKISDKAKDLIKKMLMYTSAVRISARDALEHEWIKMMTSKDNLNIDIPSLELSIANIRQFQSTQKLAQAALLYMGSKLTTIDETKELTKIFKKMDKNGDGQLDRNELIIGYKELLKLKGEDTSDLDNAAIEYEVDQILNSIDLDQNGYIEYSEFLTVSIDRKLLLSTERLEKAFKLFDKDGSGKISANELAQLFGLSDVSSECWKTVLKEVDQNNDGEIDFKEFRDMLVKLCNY
Sequence of Plasmodium falciparum protein kinase 6 (PK6, PF3D7_1337100) (Q8IDW1 1-305): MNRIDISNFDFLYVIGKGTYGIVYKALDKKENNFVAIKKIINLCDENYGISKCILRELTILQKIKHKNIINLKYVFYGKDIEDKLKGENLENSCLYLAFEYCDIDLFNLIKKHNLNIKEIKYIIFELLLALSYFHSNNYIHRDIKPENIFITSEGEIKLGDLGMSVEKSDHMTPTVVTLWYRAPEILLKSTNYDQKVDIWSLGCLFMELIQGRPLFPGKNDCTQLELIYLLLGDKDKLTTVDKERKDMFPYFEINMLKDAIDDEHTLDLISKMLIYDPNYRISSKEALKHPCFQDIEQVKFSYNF
Sequence of Protein kinase 7 (PK7), Plasmodium falciparum 3D7 (PF3D7_0213400) (Q7YTF7 1-343): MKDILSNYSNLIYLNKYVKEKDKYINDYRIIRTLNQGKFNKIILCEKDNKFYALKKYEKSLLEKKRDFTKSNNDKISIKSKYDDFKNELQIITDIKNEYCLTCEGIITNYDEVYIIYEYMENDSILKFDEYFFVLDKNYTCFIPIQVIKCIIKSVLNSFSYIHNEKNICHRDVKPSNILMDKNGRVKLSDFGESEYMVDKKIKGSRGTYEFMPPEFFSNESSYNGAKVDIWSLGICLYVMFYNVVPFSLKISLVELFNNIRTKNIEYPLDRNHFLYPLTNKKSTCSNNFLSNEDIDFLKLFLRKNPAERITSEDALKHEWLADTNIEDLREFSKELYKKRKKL
Sequence of L-lactate dehydrogenase (Plasmodium falciparum (isolate CDC / Honduras)) (Q27743 whole entry, looked up): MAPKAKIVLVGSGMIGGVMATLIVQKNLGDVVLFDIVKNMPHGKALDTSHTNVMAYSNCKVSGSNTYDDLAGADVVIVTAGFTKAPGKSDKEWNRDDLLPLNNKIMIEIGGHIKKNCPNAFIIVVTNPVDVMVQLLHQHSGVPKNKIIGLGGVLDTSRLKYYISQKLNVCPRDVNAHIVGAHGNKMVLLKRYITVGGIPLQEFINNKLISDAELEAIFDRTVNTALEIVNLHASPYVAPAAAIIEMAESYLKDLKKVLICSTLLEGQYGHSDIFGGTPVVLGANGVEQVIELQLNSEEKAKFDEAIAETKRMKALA
Sequence of Calcium-dependent protein kinase 1 (Plasmodium falciparum (isolate 3D7)) (P62344 whole entry, looked up): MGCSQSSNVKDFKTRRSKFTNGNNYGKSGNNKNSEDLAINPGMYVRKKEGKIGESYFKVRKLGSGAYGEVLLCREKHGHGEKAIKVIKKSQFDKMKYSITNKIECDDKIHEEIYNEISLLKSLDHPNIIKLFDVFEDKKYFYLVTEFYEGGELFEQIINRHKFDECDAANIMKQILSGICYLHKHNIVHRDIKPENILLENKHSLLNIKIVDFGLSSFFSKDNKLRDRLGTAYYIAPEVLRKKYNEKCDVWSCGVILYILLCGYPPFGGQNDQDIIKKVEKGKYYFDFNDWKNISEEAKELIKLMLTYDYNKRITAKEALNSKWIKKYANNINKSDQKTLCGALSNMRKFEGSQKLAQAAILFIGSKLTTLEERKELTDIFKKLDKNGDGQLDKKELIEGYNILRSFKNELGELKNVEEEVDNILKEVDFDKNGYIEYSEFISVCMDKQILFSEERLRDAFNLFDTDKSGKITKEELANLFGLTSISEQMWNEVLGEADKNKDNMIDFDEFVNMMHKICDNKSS

Consider `Fc1cccc(COc2ccc(Nc3ncnc4sc(C#CCNC5CCCC5)cc34)cc2Cl)c1`, for which the growth inhibition in assay [1] was 78% (active); in assay [4] it was 100% (active). Moreover, the inhibition in assay [2] and in assay [3] was 3% throughout. For the same compound, the outcome in assay [5], in assay [6], in assay [7] and in assay [8] was inactive.

Regarding `Cc1cccc(Oc2cccc3[nH]nc(N)c23)c1`, the figures for the growth inhibition in assay [1] and in assay [4] were -3% and 85% (active), respectively. The inhibition (usually the change of the read-out against control, counted positive when it falls) in assay [2] was 6%; in assay [3], -2%. For the same compound, the result in assay [5], in assay [6], in assay [7] and in assay [8] was inactive.

Take `CN(CCCCCN1CCC(NC(=O)Nc2ccc(C(F)(F)F)cc2)C1)C(=O)/C=C/c1ccc(Cl)c(Cl)c1` (stereo not given): the growth inhibition was 11% in assay [1] and 101% (active) in assay [4]. Moreover, the inhibition was 28% in assay [2] and -3% in assay [3]. Also, the result in assay [5], in assay [6], in assay [7] and in assay [8] was inactive.

Take `CC(C)CN1CCN(c2nc(C#N)c3c(c2C(=S)NC2CCCCC2)CC(C)(C)OC3)CC1`: the growth inhibition in assay [1] was 99% (active); in assay [4], 101% (active). In addition, the inhibition was -4% in assay [2] and -2% in assay [3]. In addition, the outcome in assay [5], in assay [6], in assay [7] and in assay [8] was inactive.

For `CC(=O)N(C)c1cccc(C(=O)Nc2cccc(-c3cccc(-c4nc5ccc(C(F)(F)F)cc5[nH]4)c3)c2)c1`, the growth inhibition in assay [1] was 41%; in assay [4], 97% (active). The values for the inhibition in assay [2] and in assay [3] were 49% and -5%, respectively. In addition, the result in assay [5], in assay [6], in assay [7] and in assay [8] was inactive.

In the case of `Cc1c2c(nn1-c1ccccc1)C(c1ccccc1)N(c1ccccc1)C2=O` (stereo not given), the figures for the growth inhibition in assay [1] and in assay [4] were 96% (active) and 92% (active), respectively. For the same compound, the inhibition in assay [2] is 42%; in assay [3], 1%. Also, the outcome in assay [5], in assay [6], in assay [7] and in assay [8] was inactive.

For the compound `Cc1c(C(=O)N(C)C)sc2c1c(=O)n(Cc1ccccc1)c(=O)n2CC(=O)Nc1ccccc1F`, the growth inhibition in assay [1] was 98% (active); in assay [4], 97% (active). Further, the inhibition in assay [2] is 13%; in assay [3], -1%. Also, the result in assay [5], in assay [6], in assay [7] and in assay [8] was inactive.

Consider `CNC(=C[N+](=O)[O-])NCCSCc1cc(C)c(CN(C)C)s1`, for which the growth inhibition was 96% (active) in assay [1] and 98% (active) in assay [4]. Also, the values for the inhibition in assay [2] and in assay [3] were 48% and -1%, respectively. In addition, the outcome in assay [5], in assay [6], in assay [7] and in assay [8] was inactive.

Consider `COc1cc(C(F)(F)F)cc2[nH]c(CNCCCNc3nc4ccccc4[nH]3)cc12`, for which the growth inhibition in assay [1] is 2%; in assay [4] it was 102% (active). For the same compound, the inhibition was 59% (active) in assay [2] and 2% in assay [3]. Further, the outcome in assay [5], in assay [6], in assay [7] and in assay [8] was inactive.

Regarding `COc1ccc(CN=C(N)Nc2nc(-c3ccc(OCCCn4ccnc4)cc3)cs2)cc1`, the growth inhibition in assay [1] is 67% (active); in assay [4], 100% (active). The inhibition is 15% in assay [2] and -5% in assay [3]. The result in assay [5], in assay [6], in assay [7] and in assay [8] was inactive.

With `CC(C)(C)c1cc(CN2CCN(Cc3ccccc3)CC2)cc(C(C)(C)C)c1O`, the results for the growth inhibition in assay [1] and in assay [4] were 0% and 97% (active), respectively. Besides, the results for the inhibition in assay [2] and in assay [3] were 9% and 0%, respectively. Further, the outcome in assay [5], in assay [6], in assay [7] and in assay [8] was inactive.

On to `CC(=O)Oc1c(C2CCN(CCCCNC(=O)c3ccc(NC(=O)c4ccc(Cl)cc4)cc3)CC2)ccc2c1CCCC2`, for which the growth inhibition was 80% (active) in assay [1] and 100% (active) in assay [4]. The inhibition was 21% in assay [2] and 2% in assay [3]. Moreover, the outcome in assay [5], in assay [6], in assay [7] and in assay [8] was inactive.

Regarding `CC[C@H](C)[C@@H](C(=O)N1CCOCC1)N1CC[C@H](NS(=O)(=O)CC(C)(C)c2ccc(Cl)cc2)C1=O`, the growth inhibition in assay [1] was 95% (active); in assay [4], 101% (active). Besides, the inhibition in assay [2] is -1%; in assay [3] it was 1%. Further, the result in assay [5], in assay [6], in assay [7] and in assay [8] was inactive.

With `COc1ccc2ncc(Cl)c(CCN3CCC(NCc4ccc5c(n4)NC(=O)CO5)CC3)c2c1`, the results for the growth inhibition in assay [1] and in assay [4] were 26% and 92% (active), respectively. The inhibition in assay [2] was 25%; in assay [3] it was -1%. The outcome in assay [5], in assay [6], in assay [7] and in assay [8] was inactive.

For `CC1CC(C)CN(S(=O)(=O)c2cc(C(=O)Nc3cccc([N+](=O)[O-])c3)ccc2Br)C1` (stereo not given), the growth inhibition was 68% (active) in assay [1] and 101% (active) in assay [4]. The values for the inhibition in assay [2] and in assay [3] were 1% and -5%, respectively. In addition, the outcome in assay [5], in assay [6], in assay [7] and in assay [8] was inactive.

On to `Cc1ccc2nc(NC#N)[nH]c2c1`, for which the growth inhibition was -3% in assay [1] and 96% (active) in assay [4]. Moreover, the inhibition in assay [2] is 7%; in assay [3], 2%. Further, the result in assay [5], in assay [6], in assay [7] and in assay [8] was inactive.

Take `O=C(/C=C/c1ccc(Cl)cc1)NCCCCCN1CCCC(C(=O)Nc2cccc(Cl)c2)C1` (stereo not given): the growth inhibition is 4% in assay [1] and 96% (active) in assay [4]. Further, the inhibition was 21% in assay [2] and 0% in assay [3]. Moreover, the result in assay [5], in assay [6], in assay [7] and in assay [8] was inactive.

As to `COc1cc2nc(N3CCC(CNC(=O)c4ccc(-c5ccc(C(=O)N(C)C)cc5OCCN(C)C)cc4)CC3)nc(N)c2cc1OC`, the figures for the growth inhibition in assay [1] and in assay [4] were -1% and 95% (active), respectively. Further, the inhibition in assay [2] was -1%; in assay [3] it was -6%. Further, the result in assay [5], in assay [6], in assay [7] and in assay [8] was inactive.

Take `CCC(CO)NCC(O)Cn1c2ccc(Br)cc2c2cc(Br)ccc21` (stereo not given): the growth inhibition was 87% (active) in assay [1] and 100% (active) in assay [4]. Further, the inhibition is 18% in assay [2] and -6% in assay [3]. Moreover, the result in assay [5], in assay [6], in assay [7] and in assay [8] was inactive.

Turning to `CN(C)Cc1c(O)ccc2[nH]c(-c3cccc(F)c3)nc12`, the growth inhibition in assay [1] was 71% (active); in assay [4], 99% (active). Further, the inhibition in assay [2] is 9%; in assay [3], -2%. Further, the outcome in assay [5], in assay [6], in assay [7] and in assay [8] was inactive.
